# Measured values reported in PubChem BioAssay (NCATS).
# Inconclusive results are not listed. Calls of active or inactive are those of the source. Unless noted, calls follow the shape of the dose curve; as a rule, active = well fitted curve in either direction with a large enough effect (not every such curve was filed as active); inconclusive = small, poorly fitted or top-dose-only effect, or another doubt; inactive = flat fitted curve, though single readings scatter.
# Tests used:
# [1] = target: Lysosomal acid glucosylceramidase (Homo sapiens) (UniProt P04062); assay: Glucocerebrosidase-p2 (AID 348; in the data active = potency below about 10 µM; also: potency is read from the fitted curve at half-maximal effect); details: purified GBA, blue fluorogenic substrate, 40 min
# Chain of Lysosomal acid glucosylceramidase (Homo sapiens) (P04062 whole entry, looked up): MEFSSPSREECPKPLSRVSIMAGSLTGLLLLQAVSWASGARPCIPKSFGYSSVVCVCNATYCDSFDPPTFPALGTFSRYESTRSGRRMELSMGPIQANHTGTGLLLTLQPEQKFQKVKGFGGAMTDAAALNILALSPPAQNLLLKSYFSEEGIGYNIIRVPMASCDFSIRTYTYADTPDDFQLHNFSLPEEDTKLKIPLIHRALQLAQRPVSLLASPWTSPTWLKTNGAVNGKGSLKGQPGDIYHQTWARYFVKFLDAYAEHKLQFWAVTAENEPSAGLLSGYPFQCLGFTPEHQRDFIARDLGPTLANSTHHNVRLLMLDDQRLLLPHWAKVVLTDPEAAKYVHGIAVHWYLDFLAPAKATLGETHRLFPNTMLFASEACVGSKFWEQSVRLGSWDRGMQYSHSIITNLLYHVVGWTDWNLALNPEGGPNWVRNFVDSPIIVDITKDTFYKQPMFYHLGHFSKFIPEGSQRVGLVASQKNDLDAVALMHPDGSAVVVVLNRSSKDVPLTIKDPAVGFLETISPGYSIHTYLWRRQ
# Summary of the method: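 Compounds titrated from 0.6 nM upwards against 0.2 nM enzyme in pH 5.9 citric acid/KH2PO4, taurocholate, tween-20; blue fluorogenic substrate 80 uM, 40 min room temperature, stopped and read Ex 365/Em 440 for AC50.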
# [2] = AP1 Signaling Pathway (AID 357); details: ME-180 AP-1-bla reporter, EGF-induced, beta-lactamase ratio, 5 h; at 7.69 µM (top of the series) unless noted;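 also: ME-180 reporter cells stimulated with EGF at its EC50 level; % is scaled to controls: 0 for no effect and ±100 for the full control effect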
# Summary of the method: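 Beta-lactamase reporter under AP-1 response element, ME-180 background. Stimulus: EC50 EGF. Compound exposure 5 h, 37 °C. Detection: CCF4, 2.5 h RT, 460/530 nm. Values: AC50 from titration.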
# [3] = target: Cytochrome P450 1A2 (Homo sapiens) (UniProt P05177); assay: p450-cyp1a2 (AID 410; calls by dose curve; also: potency is read from the fitted curve at half-maximal effect;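 as to activity change, negative = inhibition: -100% = full effect of reference inhibitor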); details: recombinant CYP1A2, luciferin-ME demethylation, luminescence; series mostly up to 57 µM
# Chain of Cytochrome P450 1A2 (Homo sapiens) (P05177 whole entry, looked up): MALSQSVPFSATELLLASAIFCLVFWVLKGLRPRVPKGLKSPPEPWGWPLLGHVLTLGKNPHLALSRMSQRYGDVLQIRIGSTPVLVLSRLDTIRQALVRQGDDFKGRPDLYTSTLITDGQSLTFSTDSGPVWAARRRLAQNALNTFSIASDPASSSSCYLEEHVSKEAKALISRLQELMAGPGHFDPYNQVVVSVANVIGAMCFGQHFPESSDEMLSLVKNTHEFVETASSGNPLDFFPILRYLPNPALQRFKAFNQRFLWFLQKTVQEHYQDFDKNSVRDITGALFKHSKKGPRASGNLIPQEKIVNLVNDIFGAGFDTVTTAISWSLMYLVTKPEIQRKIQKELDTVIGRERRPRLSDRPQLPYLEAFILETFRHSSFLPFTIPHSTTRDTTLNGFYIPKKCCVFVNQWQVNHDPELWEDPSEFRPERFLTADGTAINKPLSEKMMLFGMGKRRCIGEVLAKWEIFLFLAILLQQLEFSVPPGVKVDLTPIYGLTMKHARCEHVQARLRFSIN
# Summary of the method: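 Luminescent readout of luciferin formed from Luciferin-ME by human CYP1A2; data normalized against complete inhibition by 57 uM furafylline. Enzyme 20nM, substrate 100uM at Km, 100mM KPO4 buffer, 60 min reaction at room temperature.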
# [4] = NFAT Signaling Pathway (AID 444); details: Jurkat NFAT-bla M1, carbachol, beta-lactamase ratio, 5 h; at 7.69 µM (top of the series) unless noted;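 also: carbachol stimulus at about its EC50 of 1 µM final; % is scaled to controls: 0 for no effect and ±100 for the full control effect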
# Summary of the method: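 Read-out: CCF4 FRET ratio (460 nm/530 nm) after 1 h RT dye loading, used for %activity and AC50 from titration series. Cells: Jurkat NFAT-β-lactamase/M1 line, treated with compound plus 1 uM carbachol for 5 h, 37 °C.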
# [5] = Stat Signaling Pathway (AID 446); details: ME-180 (cervical carcinoma) SIE beta-lactamase reporter, IL-6 stimulated, 5 h; at 7.69 µM (top of the series) unless noted;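 also: ME-180 cervical cancer cells given 40 pM IL-6 alongside compound; SIE-controlled beta-lactamase reporter measured as 460/530 nm FRET emission ratio; % is scaled to controls: 0 for no effect and ±100 for the full control effect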
# Summary of the method: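 IL-6/STAT signaling read in ME-180 cells via an SIE beta-lactamase reporter. Stimulus was 40 pM IL-6 (its AC50) for 5 hrs, so both activation and inhibition register.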
# [6] = target: Glucocorticoid receptor (Homo sapiens) (UniProt P04150); assay: GR-EFC Redistribution (AID 451; calls by dose curve; also: potency is read from the fitted curve at half-maximal effect); details: CHO-K1 GR-EFC translocation, beta-gal luminescence, 2 h
# Chain of Glucocorticoid receptor (Homo sapiens) (P04150 whole entry, looked up, the tested form may be a part): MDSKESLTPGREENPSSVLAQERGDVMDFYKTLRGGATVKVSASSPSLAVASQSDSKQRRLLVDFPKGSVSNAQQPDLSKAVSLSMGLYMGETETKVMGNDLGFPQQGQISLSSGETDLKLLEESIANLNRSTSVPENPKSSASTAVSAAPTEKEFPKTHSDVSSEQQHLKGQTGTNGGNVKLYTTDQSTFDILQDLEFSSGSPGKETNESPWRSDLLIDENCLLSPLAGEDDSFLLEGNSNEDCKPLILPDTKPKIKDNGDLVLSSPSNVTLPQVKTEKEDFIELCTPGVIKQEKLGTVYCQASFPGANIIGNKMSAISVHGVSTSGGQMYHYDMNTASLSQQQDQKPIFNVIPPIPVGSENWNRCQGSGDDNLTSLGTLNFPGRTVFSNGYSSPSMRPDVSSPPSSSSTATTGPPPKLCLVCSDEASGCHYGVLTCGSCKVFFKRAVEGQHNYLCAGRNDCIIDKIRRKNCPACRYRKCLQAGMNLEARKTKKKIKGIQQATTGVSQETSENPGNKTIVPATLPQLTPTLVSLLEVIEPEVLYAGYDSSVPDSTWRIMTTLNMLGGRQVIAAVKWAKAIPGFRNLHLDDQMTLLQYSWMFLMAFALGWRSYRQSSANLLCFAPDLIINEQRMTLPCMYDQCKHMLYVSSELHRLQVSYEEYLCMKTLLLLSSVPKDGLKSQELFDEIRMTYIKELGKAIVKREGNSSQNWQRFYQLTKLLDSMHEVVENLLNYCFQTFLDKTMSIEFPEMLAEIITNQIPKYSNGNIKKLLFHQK
# Summary of the method: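 Translocation of GR-ED fusion to nuclear EA restores b-gal, read by luminescence after 1 h room-temperature detection. Engineered CHO-K1 biosensor cells, 1,000/well, exposed 2 h at 37 C to titrations up to 46 uM final.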
# [7] = target: Mitogen-activated protein kinase 10 (Mus musculus) (UniProt Q61831); assay: JNK3 AlphaScreen Assay (AID 530); details: JNK3 lysate, c-Jun phosphorylation; series mostly up to 57.1 µM;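 also: kinase came from lysate of stimulated human HepG2 cells; signal reports phosphorylation of biotinylated GST-cJun 1-79 at Ser73 with 10 µM ATP; % is scaled to controls: 0 for no effect and ±100 for the full control effect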
# Summary of the method: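 Compound titrations were preincubated 15 minutes at room temperature with substrate, antibody and pre-activated JNK3-containing HepG2 lysate. Reactions were started with 10 uM ATP and stopped with EDTA-containing bead buffer for AlphaScreen detection.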
# [8] = target: 3',5'-cyclic-AMP phosphodiesterase 4B (Homo sapiens) (UniProt Q07343); assay: qHTS Assay for Inhibitors of PDE-IV (AID 607; active = well fitted activation curve with a large enough effect in the main read-out, with a control signal flat, not every such curve was filed as active; also: % of control where 0% means no effect); details: HEK293 ACTOne CNG channel cells, membrane potential fluorescence; series mostly up to 22.9 µM
# Chain of 3',5'-cyclic-AMP phosphodiesterase 4B (Homo sapiens) (Q07343 whole entry, looked up): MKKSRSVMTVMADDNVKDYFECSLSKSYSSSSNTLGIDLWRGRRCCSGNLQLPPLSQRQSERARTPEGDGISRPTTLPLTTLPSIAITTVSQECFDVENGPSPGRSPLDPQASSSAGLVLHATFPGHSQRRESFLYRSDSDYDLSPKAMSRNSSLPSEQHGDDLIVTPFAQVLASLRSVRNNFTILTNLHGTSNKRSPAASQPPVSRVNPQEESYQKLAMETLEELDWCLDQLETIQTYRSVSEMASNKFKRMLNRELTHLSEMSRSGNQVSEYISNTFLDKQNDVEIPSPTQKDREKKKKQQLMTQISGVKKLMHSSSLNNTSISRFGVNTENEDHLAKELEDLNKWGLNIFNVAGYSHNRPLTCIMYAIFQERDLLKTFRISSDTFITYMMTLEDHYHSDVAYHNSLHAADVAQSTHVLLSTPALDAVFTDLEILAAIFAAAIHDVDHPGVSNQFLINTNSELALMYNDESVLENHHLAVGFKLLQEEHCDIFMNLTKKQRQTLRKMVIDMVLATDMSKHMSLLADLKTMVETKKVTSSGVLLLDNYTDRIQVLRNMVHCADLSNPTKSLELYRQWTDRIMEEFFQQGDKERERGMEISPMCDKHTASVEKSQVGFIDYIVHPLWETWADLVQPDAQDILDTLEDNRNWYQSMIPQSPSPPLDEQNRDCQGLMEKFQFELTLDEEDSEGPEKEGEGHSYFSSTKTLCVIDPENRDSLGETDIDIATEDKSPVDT
# Summary of the method: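 Live HEK293 cells with a modified cyclic nucleotide-gated (CNG) channel report intracellular cAMP via membrane-potential dye fluorescence (ex 535/em 590 nm). Endogenous PDE-IV was targeted. Compounds were tested at up to 22.9 uM final; RO 20-1724 100 uM served as control.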
# [9] = target: Cytochrome P450 3A4 (Homo sapiens) (UniProt P08684); assay: qHTS Assay for Activators of Cytochrome P450 3A4 (AID 885; active = well fitted curve in the direction sought with a large enough effect; an effect the other way counts as inactive or inconclusive; also: nearly all actives have a fitted effect of over 65% in size); details: recombinant CYP3A4, Luciferin-PPXE luminescence, 60 min; series mostly up to 57.1 µM
# Chain of Cytochrome P450 3A4 (Homo sapiens) (P08684 whole entry, looked up): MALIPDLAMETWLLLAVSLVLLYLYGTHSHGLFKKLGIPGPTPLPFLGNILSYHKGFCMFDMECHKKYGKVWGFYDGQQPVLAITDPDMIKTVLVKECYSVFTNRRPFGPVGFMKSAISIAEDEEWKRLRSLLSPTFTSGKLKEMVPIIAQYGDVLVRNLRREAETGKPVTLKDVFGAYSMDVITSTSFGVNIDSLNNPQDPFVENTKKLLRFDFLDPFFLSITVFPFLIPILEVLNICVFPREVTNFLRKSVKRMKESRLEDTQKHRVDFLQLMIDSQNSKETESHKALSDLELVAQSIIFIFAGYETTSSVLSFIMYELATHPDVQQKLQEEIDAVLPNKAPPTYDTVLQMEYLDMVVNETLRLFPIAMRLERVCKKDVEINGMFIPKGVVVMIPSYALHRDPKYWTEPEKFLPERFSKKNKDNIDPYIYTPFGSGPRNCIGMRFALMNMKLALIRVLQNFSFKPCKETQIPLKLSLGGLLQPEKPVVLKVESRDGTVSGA
# Summary of the method: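 Quantitative HTS format: compounds preincubated with 20nM human CYP3A4 and Luciferin-PPXE substrate at KM, reaction started by NADPH regeneration, stopped after 60 min, luciferase luminescence read 20 min later.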
# [10] = target: Cytochrome P450 2C19 (Homo sapiens) (UniProt P33261); assay: qHTS Assay for Inhibitors and Substrates of Cytochrome P450 2C19 (AID 899; active = well fitted curve in the direction sought with a large enough effect; an effect the other way counts as inactive or inconclusive; also: potency is read from the fitted curve at half-maximal effect; nearly all actives have a fitted effect of over 60% in size); details: recombinant CYP2C19, luciferin-H EGE luminescence; series mostly up to 57.1 µM
# Chain of Cytochrome P450 2C19 (Homo sapiens) (P33261 whole entry, looked up): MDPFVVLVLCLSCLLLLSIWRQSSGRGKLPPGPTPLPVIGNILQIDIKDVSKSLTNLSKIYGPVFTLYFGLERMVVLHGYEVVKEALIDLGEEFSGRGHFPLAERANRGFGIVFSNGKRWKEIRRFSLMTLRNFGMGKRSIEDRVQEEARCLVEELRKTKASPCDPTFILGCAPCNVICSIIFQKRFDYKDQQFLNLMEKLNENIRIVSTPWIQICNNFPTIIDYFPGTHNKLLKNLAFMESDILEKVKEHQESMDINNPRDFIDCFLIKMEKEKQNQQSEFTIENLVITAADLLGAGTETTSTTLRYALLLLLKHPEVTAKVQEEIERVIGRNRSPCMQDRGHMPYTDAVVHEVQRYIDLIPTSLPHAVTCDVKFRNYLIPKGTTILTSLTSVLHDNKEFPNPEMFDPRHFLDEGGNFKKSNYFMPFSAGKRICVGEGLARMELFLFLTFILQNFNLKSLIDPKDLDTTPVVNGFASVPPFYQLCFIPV
# Summary of the method: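 Reactions contain 5nM enzyme, 10uM Luciferin-H EGE (KM) and 50mM KPO4; compound preincubates 10 min at 37C, NADPH regeneration starts turnover for 60 min. Luminescence after detection reagent gives activity.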
# [11] = qHTS Assay for Lipid Storage Modulators (AID 1519; calls by dose curve); details: Drosophila S3 cells, BODIPY lipid droplet/cell ratio, laser cytometry, cells loaded with oleic acid; for activity change, negative = inhibition: at 57.5 µM (top of the series)
# Summary of the method: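 Cells seeded at 5,000 per well were treated with compounds over a concentration series and loaded with oleic acid (400 uM, as added). Lipid droplet fluorescence (488 nm excitation, 500-530 nm channel) was read by laser-scanning cytometry and normalized to 20 uM Triacsin C.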
# [12] = Primary qHTS for small molecule stabilizers of the endoplasmic reticulum resident proteome: Secreted ER Calcium Modulated Protein (SERCaMP) assay (AID 1508630; active = well fitted curve in the direction sought with a large enough effect; an effect the other way counts as inactive or inconclusive; also: % is scaled to controls: 0 for no effect and ±100 for the full control effect); details: SH-SY5Y GLuc-SERCaMP (Gaussia luciferase released on ER calcium loss) secretion, thapsigargin, luminescence; series mostly up to 38.4 µM
# Summary of the method: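 GLuc-SERCaMP-expressing SH-SY5Y cells, pretreated 16 h with compound, are challenged with thapsigargin to empty ER calcium stores; after 4 h, coelenterazine is added directly to the medium and luminescence is imaged.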
# [13] = target: Cytochrome P450 2D6 (Homo sapiens) (UniProt P10635); assay: qHTS Assay for Inhibitors and Substrates of Cytochrome P450 2D6 (AID 891; active = well fitted curve in the direction sought with a large enough effect; an effect the other way counts as inactive or inconclusive; also: potency is read from the fitted curve at half-maximal effect; nearly all actives have a fitted effect of over 60% in size); details: recombinant CYP2D6, luciferin-ME EGE luminescence; series mostly up to 57.1 µM
# Chain of Cytochrome P450 2D6 (Homo sapiens) (P10635 whole entry, looked up): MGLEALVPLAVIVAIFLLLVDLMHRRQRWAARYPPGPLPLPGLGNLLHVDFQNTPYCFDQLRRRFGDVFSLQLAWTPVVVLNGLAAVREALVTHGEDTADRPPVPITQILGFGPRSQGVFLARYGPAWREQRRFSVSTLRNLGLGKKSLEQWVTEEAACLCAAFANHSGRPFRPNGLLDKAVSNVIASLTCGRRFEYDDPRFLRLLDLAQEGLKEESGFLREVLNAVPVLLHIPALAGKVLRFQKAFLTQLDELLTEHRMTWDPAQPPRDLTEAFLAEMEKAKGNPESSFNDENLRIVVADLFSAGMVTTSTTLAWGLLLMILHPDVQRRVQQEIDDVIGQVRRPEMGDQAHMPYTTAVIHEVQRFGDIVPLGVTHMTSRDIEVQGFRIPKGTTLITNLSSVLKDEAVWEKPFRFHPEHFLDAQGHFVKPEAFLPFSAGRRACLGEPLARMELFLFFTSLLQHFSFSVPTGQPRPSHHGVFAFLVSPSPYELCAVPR
# Summary of the method: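 Human CYP2D6 (5 nM) with 30 uM Luciferin-ME EGE (at Km) in 100 mM KPO4, compound preincubated 10 min, then NADPH regeneration system for 60 min at room temperature. Luciferin read by luminescence; normalized to 1.43 uM quinidine.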
# [14] = target: Cytochrome P450 3A4 (Homo sapiens) (UniProt P08684); assay: qHTS Assay for Inhibitors and Substrates of Cytochrome P450 3A4 (AID 884; active = well fitted curve in the direction sought with a large enough effect; an effect the other way counts as inactive or inconclusive; also: potency is read from the fitted curve at half-maximal effect; nearly all actives have a fitted effect of over 50% in size); details: recombinant CYP3A4, Luciferin-PPXE luminescence; series mostly up to 57.1 µM
# Summary of the method: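 20 nM human CYP3A4 with 25 uM Luciferin-PPXE (at KM) in 200 mM KPO4, preincubated 10 min with compound; NADPH regeneration started a 60 min RT reaction. Luciferin detected by luminescence, normalized to 57 uM ketoconazole as full inhibition.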
# [15] = target: Glucocorticoid receptor (Homo sapiens) (UniProt P04150); assay: GR-GFP Redistribution (AID 450;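 active = compounds whose dose series gives a full or clear partial fitted curve of increased nuclear translocation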; also: potency is read from the fitted curve at half-maximal effect); details: U2OS GR-GFP nuclear translocation, laser cytometry, 2 h
# [16] = Confirmation and Secondary Assay for Modulators of Hemoglobin Beta Chain Splicing at IVS2 654 locus (AID 910; active = well fitted curve in the direction sought with a large enough effect; an effect the other way counts as inactive or inconclusive;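 also: HeLa cells stably carrying EGFP split by mutant beta-globin IVS2-654 intron; per-well total GFP intensity by laser scanning cytometry after 2-day treatment; % of control where 0% means no effect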); details: HeLa EGFP-654 splicing reporter, GFP fluorescence, 48 h; series mostly up to 38.3 µM
# Summary of the method: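 Readout: per-well total peak green fluorescence (488 nm ex, 500–520 nm em) from objects 5–250 µm, reflecting correct splicing of an EGFP-654 reporter. Compounds were applied for 2 days at 37 °C to overnight-plated HeLa EGFP-654 cells; controls were DMSO and 500 nM IVS2-654 PNA.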
# [17] = Confirmation and Secondary Assay for Modulators of Hemoglobin Beta Chain Splicing at IVS2 705 locus (AID 930; active = well fitted curve in the direction sought with a large enough effect; an effect the other way counts as inactive or inconclusive;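 also: HeLa cells stably expressing the EGFP-705 splicing reporter; GFP fluorescence per well restored by corrected splicing of the IVS2-705 intron in EGFP; % of control where 0% means no effect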); details: HeLa EGFP-705 splicing reporter, GFP fluorescence, 48 h; series mostly up to 38.3 µM
# Summary of the method: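 Splice-correction reporter: EGFP cDNA split by beta-globin intron 2 bearing the 705 mutation, stably in HeLa. Compound incubation 2 days, 37C; fluorescent objects 5-250 µm summed per well.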
# [18] = target: Ubiquitin carboxyl-terminal hydrolase 1 (Homo sapiens) (UniProt O94782); assay: Inhibitors of USP1/UAF1: Pilot qHTS (AID 504865; active = well fitted curve in the direction sought with a large enough effect; an effect the other way counts as inactive or inconclusive;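 also: rhodamine fluorescence freed from ubiquitin-rhodamine substrate followed over time; top concentration of the series differs between compounds; % is scaled to controls: 0 for no effect and ±100 for the full control effect; nearly all actives have a fitted effect of over 35% in size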); details: purified USP1/UAF1, Ub-rhodamine cleavage fluorescence; series mostly up to 54.9 µM
# Chain of Ubiquitin carboxyl-terminal hydrolase 1 (Homo sapiens) (O94782 whole entry, looked up): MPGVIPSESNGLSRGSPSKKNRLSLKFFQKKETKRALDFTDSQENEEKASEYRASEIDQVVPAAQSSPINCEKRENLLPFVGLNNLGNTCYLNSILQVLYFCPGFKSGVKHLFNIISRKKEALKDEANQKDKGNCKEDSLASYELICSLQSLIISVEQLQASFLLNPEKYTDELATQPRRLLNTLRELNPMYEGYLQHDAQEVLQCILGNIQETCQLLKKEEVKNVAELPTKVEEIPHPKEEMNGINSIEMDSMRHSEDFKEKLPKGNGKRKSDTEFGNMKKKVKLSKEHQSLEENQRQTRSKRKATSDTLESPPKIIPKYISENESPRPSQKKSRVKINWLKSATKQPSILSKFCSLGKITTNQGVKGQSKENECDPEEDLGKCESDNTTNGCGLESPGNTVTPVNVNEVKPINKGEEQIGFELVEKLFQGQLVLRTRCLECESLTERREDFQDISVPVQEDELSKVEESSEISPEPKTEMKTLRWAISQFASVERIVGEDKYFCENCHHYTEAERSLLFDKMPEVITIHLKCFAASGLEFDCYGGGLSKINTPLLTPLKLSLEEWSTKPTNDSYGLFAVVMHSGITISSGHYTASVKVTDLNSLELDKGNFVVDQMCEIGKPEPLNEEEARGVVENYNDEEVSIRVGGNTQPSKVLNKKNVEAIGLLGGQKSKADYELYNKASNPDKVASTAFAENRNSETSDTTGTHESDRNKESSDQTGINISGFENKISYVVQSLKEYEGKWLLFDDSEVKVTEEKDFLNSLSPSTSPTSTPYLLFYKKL
# Summary of the method: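 Deubiquitinase activity followed as kinetic rhodamine fluorescence release from 150 nM Ub-Rho. 1 nM USP1/UAF1 with compound, after 15 min room-temperature preincubation, in HEPES pH 7.8 buffer containing TCEP, EDTA, BSA and Tween-20.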
# [19] = measured here: cell count channel max response
# [20] = measured here: lipid channel max response
SMILES,Potency [1],"activity change, negative = inhibition [2]",Potency [3],"activity change, negative = inhibition [4]","activity, negative = inhibition [5]",Potency [6],outcome [7],Potency [8],Potency [9],Potency [10],"activity change, negative = inhibition [11]","max response [11, 19] [%]","max response [11, 20] [%]",Potency [12],Potency [13],Potency [14],Potency [15],outcome [16],outcome [17],Potency [18]
CS(=O)(=O)N1CCC[C@@]2(CCN(c3ccccc3)C2)C1,> 11.4 µM (inactive),-11.3% (inactive),31.6 µM (active),-3.01% (inactive),-2.15% (inactive),> 46 µM (inactive),inactive,inactive,inactive,3.16 µM (active),-16.2% (inactive),2,-14,inactive,–,–,–,–,–,–
O=C(Nc1ccccc1)N1CCC2(CC1)CCN(S(=O)(=O)c1ccccc1)CC2,> 11.4 µM (inactive),-0.036% (inactive),7.94 µM (active),21.1% (inactive),–,> 46 µM (inactive),inactive,inactive,inactive,–,3.55% (inactive),-0.439,7.34,inactive,–,–,–,–,–,–
COCC(=O)N1CCC[C@@]2(CCN(Cc3ccccc3)C2)C1,> 11.4 µM (inactive),-0.884% (inactive),inactive,19.9% (inactive),7.86% (inactive),–,inactive,inactive,inactive,–,4% (inactive),6.62,13.4,inactive,6.31 µM (active),–,–,–,–,–
N#Cc1cccc(NC(=O)N2CC[C@@]3(CCCN(C(=O)c4ccncc4)C3)C2)c1,> 11.4 µM (inactive),-19.8% (inactive),inactive,1.61% (inactive),4.09% (inactive),–,inactive,inactive,inactive,–,1.67% (inactive),17.2,21.1,inactive,–,–,–,–,–,–
O=C(c1cnccn1)N1CCC[C@@]2(CCN(c3ccncc3)C2)C1,> 11.4 µM (inactive),-3.24% (inactive),inactive,1.53% (inactive),5.94% (inactive),> 46 µM (inactive),–,inactive,inactive,–,3.16% (inactive),6.74,12.1,inactive,–,3.16 µM (active),–,–,–,–
CN(C)c1ncnc2ccc(-c3ccccc3C#N)cc12,> 11.4 µM (inactive),-24% (inactive),0.398 µM (active),20.3% (inactive),–,> 46 µM (inactive),inactive,inactive,inactive,–,8.38% (inactive),15.4,23.3,inactive,–,–,> 46 µM (inactive),inactive,inactive,inactive
COCC(=O)N1CCC2(CCCN(Cc3cc(C(F)(F)F)cc(C(F)(F)F)c3)C2)CC1,> 11.4 µM (inactive),-15.5% (inactive),inactive,-0.717% (inactive),3.96% (inactive),–,inactive,inactive,inactive,–,-0.278% (inactive),26.3,28.3,inactive,–,–,–,–,–,–
